Screening results deposited in PubChem BioAssay by National Center for Advancing Translational Sciences (NCATS).
VACV mCherry inh: vaccinia inhibition (mCherry reporter); Vaccinia virus mCherry reporter infection, fluorescence; Potency, µM (top dose mostly 36.5 µM), actives largely listed as inhibitors; 310,000 tested, 0.63% active; AID 720579; calls by dose curve; tested in A549 cells; also: nearly all actives have a fitted effect of over 35% in size
Tb PYK inh: blocks Trypanosoma brucei pyruvate kinase | Q57TT1 | TbPYK enzyme, Kinase-Glo Plus ATP luminescence, 45 min | Potency, µM (top dose mostly 76.8 µM), hits mostly inhibitors | 410,000 tested, 0.12% active; also: nearly all actives have a fitted effect of over 50% in size
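ADP (130 uM final) triggers the TbPYK reaction after compound addition; incubation is 45 min at room temperature. Kinase-Glo Plus is then added and luminescence imaged. Normalized data are fitted to concentration-effect curves.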
Vaccinia Venus: vaccinia inhibition (Venus reporter); Vaccinia virus Venus reporter expression, fluorescence; Potency, µM (series often up to 36.5 µM), most hits filed as inhibitors; 330,000 tested, 0.46% active; calls by dose curve; tested in A549 cells; also: nearly all actives have a fitted effect of over 30% in size
HCMV inh: inhibitors of human cytomegalovirus. activity change, negative = inhibition, % at 57.5 µM. AID 1259415. HFF cells, HCMV-luciferase reporter, 72 h; hits give low values. 410,000 tested, 4.5% active; in the data active = activity change below about -60%; inconclusive = no clear call, values can overlap the other calls; inactive = above about -39%
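Inhibition of viral replication was scored as loss of reporter luminescence in HFFs infected with HCMV-luciferase (MOI 1 PFU/cell) for 72 h; compounds tested at 2 doses, normalized to buffer and Salinomycin controls.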
LmPK inhibitor: blocks Leishmania mexicana pyruvate kinase activity; 290,000 tested, 0.37% active; Q27686; purified LmPK, Kinase-Glo ATP luminescence, 1 h; Potency, µM (titrated, usually from 57.5 µM), hits mostly inhibitors
Target sequence (Q27686 whole entry, looked up): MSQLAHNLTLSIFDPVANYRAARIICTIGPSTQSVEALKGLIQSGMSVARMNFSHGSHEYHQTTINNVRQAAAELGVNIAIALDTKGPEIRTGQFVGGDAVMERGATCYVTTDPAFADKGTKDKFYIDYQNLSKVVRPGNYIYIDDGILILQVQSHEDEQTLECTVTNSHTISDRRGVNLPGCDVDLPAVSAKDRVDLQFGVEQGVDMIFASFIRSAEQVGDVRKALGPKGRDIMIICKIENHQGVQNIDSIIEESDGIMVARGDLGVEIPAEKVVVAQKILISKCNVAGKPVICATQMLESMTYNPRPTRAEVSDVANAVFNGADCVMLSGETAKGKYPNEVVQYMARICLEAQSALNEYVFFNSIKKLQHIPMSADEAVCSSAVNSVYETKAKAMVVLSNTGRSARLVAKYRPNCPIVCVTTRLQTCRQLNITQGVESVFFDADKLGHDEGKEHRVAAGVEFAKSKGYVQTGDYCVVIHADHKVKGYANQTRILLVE
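Screened at intermediate enzyme activity to detect both inhibitors and activators: LmPK at 0.1 nM, with a 0.5 nM enzyme column as activation reference. PEP 0.5 mM, ADP 0.1 mM; ATP detected by luminescence after 1 h.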
Hits are given with their value; n = inactive; u = inconclusive; x = not tested or not shown; + = active, no number; [ ] = remark or other dose. Most compounds without a hit are left out; they make up all but 5% or so of the library. Unless noted, calls follow the shape of the dose curve; as a rule, active = well fitted curve in the direction sought with a large enough effect; inconclusive = small, poorly fitted or top-dose-only effect, or another doubt; inactive = no such curve, though single readings can be large; an effect the other way counts as inactive or inconclusive.

SMILES	VACV mCherry inh	Tb PYK inh	Vaccinia Venus	HCMV inh	LmPK inhibitor
Cc1ccc(/C=N/n2nnnc2N)cc1	n	n	n	n	x
Cc1ccc(-c2nc3ccccn3c2Nc2ccc3c(c2)OCO3)o1	n	n	n	-101	x
CC(=O)N1CCN(S(=O)(=O)c2cccc(C(=O)Nc3ccccc3N3CCCCC3)c2)CC1	n	n	n	n	x
Clc1ccc(-c2nnc(CSc3nnc(-c4cccs4)o3)o2)cc1	x	n	n	n	n
CCCC(=O)Nc1ccc(Cl)c(NC(=O)CC)c1	n	n	n	n	n
Cc1cccc2cc(COC(=O)c3cccs3)c(=O)[nH]c12	n	n	n	-65	n
O=C(c1ccccc1)c1nn(-c2cccc(Cl)c2)ccc1=O	n	n	n	n	n
CCc1nnc(NC(=O)c2cccc(C(=O)Nc3nnc(CC)s3)n2)s1	n	n	n	-92	n
COc1ccc(NC(=O)COc2ccc(/C=C/c3cc[n+](C)cc3)cc2OC)cc1	n	n	n	n	n
CC1Cc2ccccc2N1C(=O)C1CCCN(S(=O)(=O)c2cccc3nsnc23)C1 (stereo not given)	u	n	u	n	n
CCN(CCCNc1ncnc2nc[nH]c12)c1cccc(C)c1	u	n	n	-76	n
COCCNc1cc(C)nc2cc(-c3ccc(C)cc3)nn12	n	n	n	n	n
CCC(NC(=S)NCc1ccc(F)cc1)c1ccc(C(C)C)cc1 (stereo not given)	x	n	x	-97	n
CCC(C)(C)C(=O)Nc1nnc(CCc2ccccc2)s1	x	n	x	n	n
O=C(COC(=O)CNC(=O)c1ccco1)NCCN1C(=O)CSC1=O	x	n	x	-62.0	n
CC(=O)N1CCCc2cc(S(=O)(=O)N3CCC(C(=O)NC4CCC(C)CC4)CC3)ccc21 (stereo not given)	n	n	n	n	x
CCCOc1ccc(C(=O)Nc2cccc(-c3nc4ccccc4[nH]3)c2)cc1	n	n	n	-88	x
Clc1ccc(-c2csc(=Nc3cccnc3)n2CCCn2ccnc2)cc1Cl	u	n	u	-94	n
O=C(c1ccc(S(=O)(=O)c2ccccc2Cl)c([N+](=O)[O-])c1)N1CCCCCC1	n	n	n	-65.0	n
COCCNC(=S)N/N=C(\C)CCc1ccc2c(c1)OCO2	n	n	n	-67.1	n
C=CCn1c(SCc2ccc(C#N)cc2)nnc1-c1cccc(OC)c1	x	n	n	-64.2	n
CCOc1ccc(C(C)NC(=S)NCc2ccc(Cl)cc2)cc1 (stereo not given)	x	n	x	-74	n
FC(F)Oc1ccc(-c2csc(=Nc3cccnc3)n2CC2CCCO2)cc1 (stereo not given)	n	n	n	-76	n
Cc1ccc(S(=O)(=O)N(C)CC(=O)NCC(=O)Nc2ccc(F)c(F)c2F)cc1	n	n	n	n	x
CC(=O)Nc1nc2ccc(S(=O)(=O)N3CCCC3)cc2s1	x	n	x	-63.3	n
SMILES	VACV mCherry inh	Tb PYK inh	Vaccinia Venus	HCMV inh	LmPK inhibitor
COc1cccc(NC(=O)C2(C)CCN2Cc2ccc(OC)c3ccccc23)c1 (stereo not given)	n	n	n	n	x
COc1nccnc1NS(=O)(=O)c1ccc(NC(=S)NC(=O)c2ccc(F)cc2)cc1	n	n	n	n	n
O=C(N/N=C/c1c(O)ccc2ccccc12)Nc1ccccc1	x	n	x	n	x
Cc1[nH]c2ccc(C(=O)NCCCN(C)C3CCCCC3)cc2c1C	n	n	n	-62	n
CCOc1ccc(C(=O)Nc2cccc(C)n2)cc1	n	n	n	n	16µM
CN(Cc1ccccc1)C(=O)c1ccc2nc([C@H]3C[C@H](O)[C@@H](CO)O3)[nH]c2c1	n	n	n	n	x
CN1CCN(c2nc3c(c(=O)[nH]c(=O)n3C)n2Cc2cccc(Br)c2)CC1	x	n	x	n	n
Cn1c(=O)[nH]c(=O)c2c1nc(Sc1nc3ccccc3s1)n2Cc1ccccc1	x	n	4µM	n	n
Cc1ccc(-c2nc(C3CCN(S(=O)(=O)c4ccc(C(C)(C)C)cc4)CC3)no2)cc1	u	n	n	-98	n
Cc1cccc(N2C(=O)C(CC(=O)Nc3ccc(Cl)cc3)N(Cc3ccco3)C2=O)c1 (stereo not given)	n	n	n	n	x
COc1cc2c(cc1OC)C13CCN4CC5=CCOC6CC(=O)N2C1C6C5CC43 (stereo not given) (tested in a mixture with another compound)	n	n	+	n	n
Cc1ccc(CNC(=O)Cn2ncc3c(C)n(Cc4ccc(Cl)cc4)c(C)c3c2=O)cc1	n	n	n	n	x
COc1cc(/C=C/C(=O)/C=C(O)/C=C/c2ccc(O)c(OC)c2)ccc1O	u	n	n	-67	x
Cc1cccc(-n2c(SCC(=O)N3CC(=O)Nc4ccccc43)nc3ccccc3c2=O)c1	n	n	n	-62	n
CN(C)c1ccc(NS(=O)(=O)c2ccc(-c3csnn3)cc2)cc1	u	n	n	-65	n
COC1C(C)OC(OC2CC(C)(O)Cc3cc4c(c(O)c32)C(=O)c2c(O)cc3c(c2C4=O)OC2OC3(C)C(O)C(N(C)C)C2O)C(OC)C1(C)OC (stereo not given)	n	n	n	-98	x
COc1cc(C=O)ccc1O	x	n	x	n	x
Cc1onc(-c2c(Cl)cccc2Cl)c1C(=O)Nc1ccc2c(c1)OCO2	n	n	n	u	n
Cc1ccc(C(=O)Nc2onc3c2CCCC3)cc1	n	n	n	-74.9	x
O=C(Nc1ccc(S(=O)(=O)NC2=NCCCCC2)cc1)c1ccc([N+](=O)[O-])s1	13µM	n	11µM	n	x
C=CCOc1cccn2c(N(C)C(=O)c3ccncc3)c(CC)nc12	n	n	n	n	x
Cc1cc(C)c(-c2csc(-c3cc4ccccc4oc3=O)n2)cc1C	n	n	n	n	x
COC(=O)c1cc(NC(=O)c2cccc(Cl)c2)c(=O)oc1/C=C/Nc1cc(C)cc(C)c1	x	x	x	x	n
COc1ccc(NC(=O)Nc2cccnc2)cc1	n	n	n	n	n
CCOC(=O)[C@]12Cc3cc(OC)ccc3[C@H]1N(Cc1ccccc1)C(=O)c1cc(F)c(F)cc12	n	n	n	n	x
CCn1cc(/C=C/c2cc[n+](C)cc2)c2ccccc21	x	n	x	-97.5	n
CCC(NC(=O)Nc1nccs1)(C(F)(F)F)C(F)(F)F	x	n	n	n	n
CCOc1ccccc1NC(=O)Cn1c(=O)oc2cc(S(=O)(=O)NCc3ccccc3)ccc21	n	n[15.4 µM]	n	u	x
CN(Cc1cc([N+](=O)[O-])c2cccnc2c1O)C1CCCCC1	x	x	x	x	n
